Activity calls are given as the source filed them.

Assay [1] concerns Plasmodium falciparum Sir2 (PF13_0152, Sir2A). Put plainly: pfSir2 binders on small-molecule microarrays, primary screen, biochemical, small-molecule microarray, 635 nm fluorescence (AID 1098).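 Further: score merges spot fluorescence intensity with its signal-to-noise ratio.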 The settings on record: small-molecule microarray binding, fluorescence 635 nm; higher = more signal.
Assay [2] can be described thus: small-molecule microarray binders of probe aDKK1, primary screen, biochemical, biotinylated probe, 635/667 nm fluorescence (AID 1099).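 Further: score merges 667nm spot fluorescence with signal to noise across triplicate slides; reference of the scale not given here.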 The following applies: higher = more signal.
Assay [3] is described as follows: small-molecule microarray binders of probe aCHRDL2, primary screen, biochemical, biotinylated probe, 635/667 nm fluorescence (AID 1100). The following applies: higher = more signal.
Assay [4] in a line: splicing luciferase reporter signal modulators, primary screen, spliceosome inhibition project, cell-based, HEK293, splice +/- reporter (AID 1101).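 Further: HEK293 cells carrying a splicing-competent luciferase reporter gene; test concentration not given here.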 The following applies: luminescence, 24 h, higher = more signal, called active from +8 up or from −8 down.
Assay [5] addresses Fibroblast growth factor 10 (Homo sapiens) (UniProt O15520). Put plainly: FGF10 binders on small-molecule microarrays, primary screen, biochemical, small-molecule microarray, 635 nm fluorescence (AID 1102). The settings on record: FGF10 binding, fluorescence 635 nm, higher = more signal.
Assay [6] has as its system glycogen synthase kinase-3 (GSK3A per assay name; protocol says GSK3B). Put plainly: GSK3 binders on small-molecule microarrays, primary screen, biochemical, small-molecule microarray, 635 nm fluorescence, GSK3A (AID 1103). Further: the record names both GSK3A and GSK3B. The following applies: small-molecule microarray binding, fluorescence 635 nm; higher = more signal.
The target of assay [7] is Epidermal growth factor receptor (Homo sapiens) (UniProt P00533). The experiment in a line: EGFR binders on small-molecule microarrays, primary screen, biochemical, small-molecule microarray, 635 nm fluorescence (AID 1104).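 Further: score merges 667 nm emission intensity with spot signal to noise over triplicate slides.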 The following applies: EGFR binding, higher = more signal.
Assay [8] addresses Follistatin-related protein 3 (Homo sapiens) (UniProt O95633). Put plainly: FSTL3 binders on small-molecule microarrays, primary screen, biochemical, small-molecule microarray, 635 nm fluorescence (AID 1105).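 Further: score merges emission near 667 nm and signal to noise per printed spot across three slides.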 The following applies: FSTL3 binding, higher = more signal.
In assay [9] the target is Dickkopf-related protein 1 (Homo sapiens) (UniProt O94907). The experiment in a line: DKK1 binders on small-molecule microarrays, primary screen, biochemical, small-molecule microarray, 635 nm fluorescence scan (AID 1106).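 Further: score merges emission near 667 nm with signal to noise over three replicate slides.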 The following applies: DKK1 binding, higher = more signal.
Assay [10] relates to Inhibin beta A chain (activin A). The experiment in a line: INHBA (activin A) binders on microarrays, primary screen, biochemical, small-molecule microarray, 635 nm fluorescence scan (AID 1107).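 Further: mouse activin A protein probed at 4.33 µg/mL on printed slides; score merges bound-protein fluorescence near 667 nm with spot signal-to-noise.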 The following applies: small-molecule microarray binding, higher = more signal.

Sequence of Fibroblast growth factor 10 (Homo sapiens) (O15520 whole entry, looked up): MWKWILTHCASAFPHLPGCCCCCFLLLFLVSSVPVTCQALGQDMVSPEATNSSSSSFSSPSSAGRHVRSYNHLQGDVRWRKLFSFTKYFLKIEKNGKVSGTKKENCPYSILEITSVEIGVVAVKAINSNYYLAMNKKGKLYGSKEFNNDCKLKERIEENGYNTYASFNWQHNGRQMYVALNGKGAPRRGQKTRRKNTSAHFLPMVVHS
Sequence of Dickkopf-related protein 1 (Homo sapiens) (O94907 whole entry, looked up): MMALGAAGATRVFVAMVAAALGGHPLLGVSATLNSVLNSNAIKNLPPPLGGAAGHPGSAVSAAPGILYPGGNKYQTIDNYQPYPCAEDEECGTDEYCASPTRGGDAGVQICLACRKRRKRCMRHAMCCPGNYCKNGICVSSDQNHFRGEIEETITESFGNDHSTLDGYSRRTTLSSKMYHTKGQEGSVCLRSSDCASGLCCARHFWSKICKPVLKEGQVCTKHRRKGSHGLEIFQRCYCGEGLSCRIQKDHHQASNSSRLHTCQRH
Sequence of Follistatin-related protein 3 (Homo sapiens) (O95633 whole entry, looked up): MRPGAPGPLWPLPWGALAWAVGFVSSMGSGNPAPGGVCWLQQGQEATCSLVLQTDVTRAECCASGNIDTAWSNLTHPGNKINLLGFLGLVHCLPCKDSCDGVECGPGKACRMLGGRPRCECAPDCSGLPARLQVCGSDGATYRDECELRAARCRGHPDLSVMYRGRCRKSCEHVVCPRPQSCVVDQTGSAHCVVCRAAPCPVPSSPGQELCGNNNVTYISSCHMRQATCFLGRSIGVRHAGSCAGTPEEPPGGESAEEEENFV
Sequence of Epidermal growth factor receptor (Homo sapiens) (P00533 whole entry, looked up): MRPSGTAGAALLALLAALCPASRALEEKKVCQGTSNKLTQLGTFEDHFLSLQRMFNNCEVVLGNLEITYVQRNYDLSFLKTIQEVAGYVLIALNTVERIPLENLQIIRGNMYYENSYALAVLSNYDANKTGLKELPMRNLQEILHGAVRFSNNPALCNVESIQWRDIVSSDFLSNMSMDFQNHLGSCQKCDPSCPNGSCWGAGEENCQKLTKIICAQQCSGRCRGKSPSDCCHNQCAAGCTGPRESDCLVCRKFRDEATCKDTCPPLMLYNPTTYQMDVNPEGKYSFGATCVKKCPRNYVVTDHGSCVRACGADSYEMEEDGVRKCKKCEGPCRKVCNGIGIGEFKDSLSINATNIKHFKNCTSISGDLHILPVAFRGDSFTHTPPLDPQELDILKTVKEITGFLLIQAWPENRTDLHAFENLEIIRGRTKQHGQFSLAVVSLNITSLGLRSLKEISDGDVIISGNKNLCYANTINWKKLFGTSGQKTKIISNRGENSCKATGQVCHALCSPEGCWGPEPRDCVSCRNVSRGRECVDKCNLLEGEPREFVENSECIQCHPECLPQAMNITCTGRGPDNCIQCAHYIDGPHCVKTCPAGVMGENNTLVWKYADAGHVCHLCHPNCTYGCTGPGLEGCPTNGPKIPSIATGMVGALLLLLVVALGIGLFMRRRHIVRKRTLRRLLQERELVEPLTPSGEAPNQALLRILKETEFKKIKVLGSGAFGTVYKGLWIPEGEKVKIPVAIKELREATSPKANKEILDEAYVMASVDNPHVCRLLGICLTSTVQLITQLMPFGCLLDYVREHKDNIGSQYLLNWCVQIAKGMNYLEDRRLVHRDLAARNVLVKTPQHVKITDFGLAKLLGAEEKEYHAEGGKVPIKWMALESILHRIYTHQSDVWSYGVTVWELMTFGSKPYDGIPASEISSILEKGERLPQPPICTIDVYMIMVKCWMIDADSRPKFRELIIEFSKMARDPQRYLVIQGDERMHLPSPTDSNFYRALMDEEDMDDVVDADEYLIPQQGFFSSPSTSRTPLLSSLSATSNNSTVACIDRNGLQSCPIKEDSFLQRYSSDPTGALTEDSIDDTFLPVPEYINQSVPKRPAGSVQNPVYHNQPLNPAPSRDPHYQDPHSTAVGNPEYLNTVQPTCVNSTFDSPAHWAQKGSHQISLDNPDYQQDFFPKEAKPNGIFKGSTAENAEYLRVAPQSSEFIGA

Consider `COC(=O)[C@@]1(CCS(=O)(=O)c2ccccc2)N=C(c2ccc(OCCCO)cc2)O[C@H]1c1ccccc1CN=[N+]=[N-]`, for which the composite z-score was 1.21 in assay [1]; 1.11 in [2]; 1.2 in assay [3]; 0.336 in assay [5]; 1.24 in [6]; 0.143 in assay [7]. The composite z-score was 1.01 in assay [8], -0.0332 in assay [9] and 0.799 in [10]. In assay [4], the z-score was 0.362 (inactive).

On to `COC(=O)[C@@]1(Cc2ccc(F)cc2)[C@H]2c3cc(C(=O)N(C)C)n(Cc4ccccc4)c3C[C@H]2CN1C(=O)c1ccccc1`, for which the composite z-score in assay [1] is 1.18; in [2], 1.06; in assay [3], 0.971; in assay [5] it was 0.483; in assay [6] it was -0.159; in [7], -0.22. The figures for the composite z-score in assay [8], in assay [9] and in [10] were 0.827, -0.251 and 0.766, respectively. Also, in [4], the z-score was -0.376 (inactive).

As to `C[N+](C)(C)CCCCNC(=O)[C@@H]1C[C@@H]2C(=O)N[C@@H](Cc3ccccc3)C(=O)N2[C@@H]1c1cccc(OCCO)c1`, the composite z-score is 1.32 in assay [1]; -0.0907 in [2]; 0.361 in assay [3]; 0.849 in assay [5]; -0.494 in [6]; -0.35 in assay [7]. Besides, the composite z-score in [8] is 0.683; in assay [9] it was 1.49; in assay [10], -0.15. Besides, in assay [4], the z-score is -0.379 (inactive).

`O=C1[C@@]23C=C(Br)[C@H](C[C@@H]2CCOC3)[C@@]12CO2`: the composite z-score in assay [1] is 0.204; in assay [2] it was -0.327; in assay [3], -0.478; in assay [5] it was 0.254; in assay [6], 0.329; in [7], 0.442. Besides, the composite z-score is 0.473 in assay [8], 0.485 in [9] and 0.684 in [10]. Besides, the z-score in assay [4] is 0.149 (inactive).

As to `COC(=O)[C@@]1(Cc2ccc(F)cc2)[C@H]2c3cc(C(=O)N4CCCC4)n(CCCNc4ncc(C(F)(F)F)cc4Cl)c3C[C@H]2CN1C(=O)c1ccccc1`, the composite z-score is 0.913 in assay [1]; 1.43 in [2]; 1.05 in [3]; 0.137 in [5]; -0.548 in assay [6]; 0.23 in assay [7]. In addition, the figures for the composite z-score in [8], in assay [9] and in assay [10] were -0.142, -0.808 and 1.17, respectively. In addition, the z-score in [4] was -2.38 (inactive).

With `NC(=O)[C@@H]1[C@H]2C(=O)O[C@H](c3ccccc3)[C@H](c3ccccc3)N2[C@H](c2ccc(O)cc2)[C@@]12C(=O)Nc1ccccc12`, the composite z-score in assay [1] is 0.0555; in assay [2], -0.109; in [3], 0.798; in assay [5], -0.433; in assay [6], -1.04; in [7], -0.49. Besides, the composite z-score was -1.06 in assay [8], -1.91 in assay [9] and -0.638 in assay [10]. Further, the z-score in [4] is -0.936 (inactive).

As for `CC[C@@H]1C=C(C(=O)O)[C@H](c2ccc(Br)cc2)N1S(=O)(=O)c1ccc(C)cc1`, the composite z-score in assay [1] stood at 0.118; in assay [2], 0.495; in assay [3] it was 0.882; in assay [5], 0.102; in assay [6], 0.268; in assay [7] it was 0.444. Also, the composite z-score in assay [8] was 0.563; in assay [9], -0.235; in assay [10], 1.11. Moreover, the z-score in assay [4] is 1.28 (inactive).

With `CC#CC(=O)Oc1ccccc1C=CC(=O)OCC`, the composite z-score was 0.743 in assay [1]; -0.223 in assay [2]; -0.226 in assay [3]; -0.176 in [5]; 0.0939 in assay [6]; 0.27 in [7]. Moreover, the composite z-score in assay [8] is 0.104; in [9], -0.0092; in [10], 0.321. For the same molecule, the z-score in assay [4] was -0.634 (inactive).

As for `COCCOC(=O)N1C(=O)[C@@]2(c3cc(C#CC4(O)CCCCCC4)ccc31)[C@H](c1ccc(OCCO)cc1)N1[C@H](c3ccccc3)[C@H](c3ccccc3)OC(=O)[C@H]1[C@@H]2C(=O)N1CCN(c2ncccn2)CC1`, the composite z-score was 1 in [1]; -0.165 in assay [2]; 0.107 in assay [3]; 1.11 in [5]; 1.28 in assay [6]; 0.334 in [7]. For the same molecule, the composite z-score in assay [8] stood at 1.06; in [9], 0.48; in assay [10], 0.0414. The z-score in assay [4] is -0.201 (inactive).

As to `CCS[C@H]1[C@@H](C(=O)O)[C@H](c2ccc(C)cc2)N(S(=O)(=O)c2ccc(C)cc2)[C@@H]1CC`, the composite z-score in [1] was 0.673; in assay [2], 0.686; in [3], 0.907; in assay [5] it was 1.14; in assay [6], 0.793; in [7], 0.0771. The composite z-score was 1.1 in assay [8], -0.0423 in assay [9] and 0.626 in assay [10]. Besides, the z-score in assay [4] was 0.269 (inactive).

`CCOC(=O)C[C@H]1[C@H](OC(=O)c2ccccc2-c2ccccc2)[C@@H](NC(=O)CC(C)C)c2cc(OCCCO)ccc2N1C(=O)Cc1ccc(OC)cc1`: the composite z-score in assay [1] was 0.0681; in assay [2], -0.235; in assay [3], 0.0198; in assay [5], 0.215; in [6], -0.199; in assay [7], -0.0484. In addition, the composite z-score is -0.305 in assay [8], -0.239 in assay [9] and 0.328 in assay [10]. Besides, in assay [4], the z-score is -0.284 (inactive).

As to `CC(C)[Si]1(C(C)C)O[C@@H](c2ccccc2)c2cc(-c3ccc(-c4ccc(Cl)c(Cl)c4)o3)nc(-c3ccccc3)c21`, the composite z-score in assay [1] is 0.735; in assay [2] it was 0.0699; in [3], 0.234; in [5], 0.353; in assay [6], -0.514; in assay [7], 0.0831. For the same molecule, the composite z-score is 0.0331 in assay [8], -0.172 in [9] and 0.756 in [10]. In assay [4], the z-score was 0.115 (inactive).

Consider `C=CCNC(=O)[C@@H]1[C@H]2C(=O)O[C@H](c3ccccc3)[C@H](c3ccccc3)N2[C@H](c2ccccc2OCCO)[C@@]12C(=O)N(C(=O)OCCOC)c1ccccc12`, for which the composite z-score in assay [1] is 1.54; in assay [2], -0.0073; in [3] it was -0.0387; in assay [5], 1.27; in [6], 1.33; in assay [7], 0.828. Further, the composite z-score in assay [8] worked out at 1.44; in [9], 0.825; in assay [10], 0.843. In addition, the z-score in assay [4] is -0.108 (inactive).

`OCCCC1=CC(c2cccs2)N(Cc2cc3c(cc2Br)OCO3)CC1` (stereo not given): the composite z-score in [1] is 0.725; in [2], -0.16; in assay [3], 0.197; in assay [5], 0.21; in assay [6] it was -0.0247; in [7], -0.275. Further, the composite z-score in [8] was -0.0688; in [9] it was 0.211; in assay [10] it was 1.01. Moreover, the z-score in [4] is -0.252 (inactive).

(Values after PubChem BioAssay.)
